This note sets out measurements from PubChem BioAssay AID2284381 (EPA ToxCast).

Records with an inconclusive call do not appear. Activity calls are given as the source filed them. How the source made its calls: active means hit-call score of the fitted dose curve at least 0.9, where 1 is the maximum; inconclusive means response in the unintended direction; inactive means score below 0.9.

The assay has as its system Japanese medaka Retinoid X Receptor beta (RXRb), gene 100125505. The assay can be described thus: ATG_jmRXRb_EcoTox2: Attagene TRANS-FACTORIAL EcoTox-2 HepG2 Assay for Japanese medaka Retinoid X Receptor beta (RXRb). The procedure:
ATG_EcoTox2 is a cell-based, multiplexed assay created by modifying the existing Attagene TRANS-FACTORIAL system to include a panel of nuclear receptors from some or all the following species: human (Homo sapiens), african clawed frog (Xenopus laevis), rainbow trout (Oncorhynchus mykiss), japanese medaka (Oryzias latipes), and zebrafish (Danio rerio). The ECOTOX2-FACTORIAL format uses HepG2, a human liver cell line, with measurements taken at 24 hours after chemical dosing in a 24-well plate. ATG_jmRXRb_EcoTox2 is one of 29 assay components calculated in the ATG_EcoTox2 assay. It is designed to make measurements of mRNA induction, a form of inducible reporter, as detected with fluorescence intensity signals by Reverse transcription polymerase chain reaction (RT-PCR) and Capillary electrophoresis technology.The assay endpoint ATG_jmRXRb_EcoTox2 was analyzed in the positive analysis fitting direction relative to DMSO as the negative control and baseline of activity. Using a type of inducible reporter, measures of mRNA for gain-of-signal activity can be used to understand the reporter gene at the transcription factor-level as they relate to the gene RXRb. Furthermore, this assay endpoint can be referred to as a primary readout, because this assay has produced multiple assay endpoints where this one serves a reporter gene function. To generalize the intended target to other relatable targets, this assay endpoint is annotated to the nuclear receptor intended target family, where the subfamily is non-steroidal.
Human liver HepG2 cells are transiently transfected with multiple reporter transcription units (MRTUs) in 6-well plates using FuGene 6 reagent (Roche; 3 ml FuGene/1 mg DNA). The MRTU constructs are regulated by a cis-regulating element (promoter). Each RTU expresses a GAL4-UAS that regulates the transcription of a nearby target reporter gene sequence. A major difference between the CIS and TRANS system is that in CIS activities of endogenous TFs are measured, whereas the TRANS assay evaluates changes in activities of exogenous, chimeric NR-Gal4 proteins. […] At the end of 24 hour incubation, total RNA was isolated using TriZol reagent (Invitrogen). The isolated RNA is then reverse-transcribed using oligo(dT) primer and Mo-MLV reverse transcriptase (Invitrogen) with DNAse I (Ambion) treatment for 30 min. The one-tenth of the produced cDNA was amplified by PCR using Taq DNA polymerase (Invitrogen) and two reporter sequence-specific primers. The PCR products were fluorescently labeled by primer extension with 6-arboxyfluorescein (6-FAM) 5'-labeled reporter sequence-specific primer (2 min at 95 C, 20 s at 68 C and 10 min at 72 C) and these products were digested with 5U of HpaI (New England Biolabs) for 2h at 37 C. The fragments were purified using Qiaquick PCR columns (Qiagen), analyzed on an ABI 3130xL genetic analyzer (Applied Biosystems) with peak positions identified by using a set of X-rhodamine (ROX)-labeled MapMarker1000 molecular weight standards (BioVentures). The raw capillary electrophoresis data was processed using Attagraph software (Attagene).
For `C[C@@H]1C[C@H]2[C@@H]3CCC4=CC(=O)C=C[C@]4(C)[C@@]3(F)[C@@H](O)C[C@]2(C)[C@@]1(O)C(=O)COP(=O)(O)O`, the call was inactive.

Take `Cc1cccc(Nc2cc(Cl)nc(SCC(=O)O)n2)c1C`: the AC50 (usually the concentration giving half of the maximal activity seen) is 27.4 µM (active).

Take `Cc1ccc(C)c(OCCCC(C)(C)C(=O)O)c1`: the AC50 was 50 µM (active).

For `C=C(c1ccc(C(=O)O)cc1)c1cc2c(cc1C)C(C)(C)CCC2(C)C`, the AC50 is 0.00302 µM (active).

Regarding `CN(CCOc1ccc(CC2SC(=O)NC2=O)cc1)c1ccccn1` (stereo not given), the AC50 was 12.9 µM (active).

For the molecule `CC(c1cc2ccccc2s1)N(O)C(N)=O` (stereo not given), the outcome was inactive.

As for `CC(C)(Oc1ccc(C2CC2(Cl)Cl)cc1)C(=O)O` (stereo not given), the call was inactive.

Regarding `CC(C)(Oc1ccc(CCNC(=O)c2ccc(Cl)cc2)cc1)C(=O)O`, the call was inactive.

As to `CC(C)(Oc1ccc(Cl)cc1)C(=O)O`, the molecule was called inactive.

For the molecule `Cc1nc(-c2ccc(C(F)(F)F)cc2)sc1C(=O)NCc1ccc(OC(C)(C)C(=O)O)cc1`, the result was inactive.
